Compound activity from PubChem BioAssay.
Shown is part of a subset that was picked to be rich in hits.
NPSR antag = antagonists of human neuropeptide S receptor cAMP signaling | CHO-NPSR cells, cAMP TR-FRET, antagonist mode | 220,000 compounds, 1% hits | Potency, µM (top dose mostly 38.3 µM), most hits filed as inhibitors; also: nearly all actives have a fitted effect of over 50% in size
Target sequence (Q6W5P4 whole entry, looked up): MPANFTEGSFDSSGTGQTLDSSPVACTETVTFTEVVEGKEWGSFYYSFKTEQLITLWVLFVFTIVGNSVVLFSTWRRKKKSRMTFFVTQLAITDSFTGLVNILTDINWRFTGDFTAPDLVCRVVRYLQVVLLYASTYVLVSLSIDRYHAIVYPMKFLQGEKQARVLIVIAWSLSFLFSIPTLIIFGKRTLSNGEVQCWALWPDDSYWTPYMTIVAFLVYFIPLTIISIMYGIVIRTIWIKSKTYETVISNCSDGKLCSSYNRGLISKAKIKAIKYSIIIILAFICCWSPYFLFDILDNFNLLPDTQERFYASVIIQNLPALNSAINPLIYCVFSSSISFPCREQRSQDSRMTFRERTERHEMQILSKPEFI
IMPase inh = cell-permeable inhibitors of inositol monophosphatase (IMPase); inhibition (IP1 accumulation), % at 46.1 µM; P97697; AID 901; 120,000 tested, under 10 active; CHO-M1 cells, IP1 accumulation, HTRF TR-FRET ratio; active = well fitted curve in the direction sought with a large enough effect in the signal ratio, not every such curve was filed as active; inconclusive = small, poorly fitted or top-dose-only effect, or a change in a side signal; inactive = no such curve, though single readings can be large or run the other way; the % refers to the signal ratio;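 also: cells stimulated with carbachol in lithium chloride buffer; higher means more IMPase inhibition seen as more IP1 and lower FRET ratio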
Target sequence (P97697 whole entry, looked up): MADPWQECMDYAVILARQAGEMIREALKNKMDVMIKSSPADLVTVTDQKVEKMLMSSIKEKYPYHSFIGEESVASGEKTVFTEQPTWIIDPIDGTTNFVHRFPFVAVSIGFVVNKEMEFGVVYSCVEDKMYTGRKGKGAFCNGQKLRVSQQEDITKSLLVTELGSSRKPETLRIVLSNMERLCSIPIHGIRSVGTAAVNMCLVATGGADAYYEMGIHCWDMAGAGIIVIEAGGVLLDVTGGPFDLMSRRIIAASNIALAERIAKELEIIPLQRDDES
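Measured: the HTRF emission ratio (665/620 nm) plus the 620 nm donor channel, each fitted to the Hill equation to give AC50. Cells were CHO-M1 given compounds up to 46 uM and a 30 min carbachol stimulation at 37C.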
IMPase Li inh = cell-permeable IMPase inhibitors with lithium potentiation; CHO-M1 cells, IP1 TR-FRET (IP-One), carbachol + lithium; 210,000 compounds, 0.35% hits; Potency, µM (highest dose often 59.4 µM), actives largely listed as inhibitors; AID 1457;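 also: IP1 builds up when IMPase is blocked and the TR-FRET signal falls; nearly all actives have a fitted effect of over 50% in size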
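Lithium-sensitised IP1 accumulation assay; M1-expressing CHO cells treated 30 min at 37C with compound. Competitive antibody detection by time-resolved FRET followed a 10 min room-temperature lysis step.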
Each line names hits and unclear results; the compound was inactive in the other large screens. Unless noted, calls follow the shape of the dose curve; as a rule, active = well fitted curve in the direction sought with a large enough effect; inconclusive = small, poorly fitted or top-dose-only effect, or another doubt; inactive = no such curve, though single readings can be large; an effect the other way counts as inactive or inconclusive.

O=[N+]([O-])c1ccccc1Nc1c2ccccc2nc2ccccc12	none (no result: IMPase inh)
O=C(c1ccccc1F)N1CCN(c2ccc([N+](=O)[O-])cc2-n2cccc2)CC1	none (no result: IMPase inh, IMPase Li inh)
Cn1c(=O)c(-c2cc(F)cc(F)c2)nc2cnc(N3CCNCC3)nc21	none (no result: NPSR antag, IMPase inh)
CNCC[C@H](Oc1ccccc1C)c1ccccc1	none (no result: NPSR antag, IMPase Li inh)
CCSc1nc2ccccc2n1C(=O)/C=C/c1ccc(OC)c(OC)c1	none (no result: IMPase inh)
Cc1cc(C)c2nc3c(c([C@H](O)C4CCCCN4)c2c1)CC/C3=C/c1ccc(Cl)cc1 (some centres undefined)	none (no result: NPSR antag, IMPase inh)
NC(=O)C1CCN(C2=C(Cl)C(=O)c3ccccc3C2=O)CC1	NPSR antag 10µM
CC(=NCCc1c(C)[nH]c2ccc(OC(F)(F)F)cc12)C1=C(O)CC(c2ccccc2)CC1=O (centres undefined)	NPSR antag 10µM (no result: IMPase inh)
CSc1ccccc1-c1nnc(-c2ccc(Cl)cc2Cl)o1	IMPase Li inh inconclusive
CC[n+]1ccc(/C=C2\Sc3ccccc3N2CCCS(=O)(=O)[O-])c2ccccc21	none (no result: IMPase inh)
CCCc1nc2ccccc2n1CC(O)COc1ccc(C(=O)OC)cc1 (centres undefined)	none (no result: NPSR antag, IMPase Li inh)
c1ccc(C[C@@H](Nc2cccnc2)c2ccccc2)cc1	none (no result: NPSR antag, IMPase inh)
CCCNC(=S)Nc1c(C)n(C)n(-c2ccccc2)c1=O	none (no result: IMPase inh)
CCCOc1ccc(/C(O)=C2/C(=O)C(=O)N(CCCOC)C2c2cccnc2)cc1 (centres undefined)	IMPase Li inh 10µM
Cc1nn2c(NCCCN3CCOCC3)c3c(nc2c1-c1ccccc1)CCC3	NPSR antag inconclusive
O=C(CSc1ncnc2c1oc1ccccc12)NC1CCCCC1	NPSR antag inconclusive, IMPase Li inh 11.2µM
Cc1cc(C2=NNC(=NC3CC3)SC2)c(C)n1-c1c(C)n(C)n(-c2ccccc2)c1=O	none (no result: IMPase inh)
COC(=O)c1cn(NC(=O)C2CCCO2)c(=O)c2ccccc12 (centres undefined)	none
O=C(c1ccc(F)cc1)N1CCN(c2ccc([N+](=O)[O-])cc2-n2cccc2)CC1	NPSR antag 10µM (no result: IMPase inh, IMPase Li inh)
Cc1nc2ncnn2c(N2CCC(C(=O)NC3CCCC3)CC2)c1Cc1ccccc1	none
O=S(=O)(NCCNC/C=C\c1ccc(Br)cc1)c1cccc2cnccc12	none (no result: NPSR antag, IMPase Li inh)
O=[N+]([O-])c1ccc(Nc2c3ccccc3nc3ccccc23)cc1	NPSR antag 6.31µM (no result: IMPase inh)
COCCCN1C(=O)C(=O)/C(=C(/O)c2ccc(OC(C)C)cc2)C1c1cccnc1 (centres undefined)	NPSR antag inconclusive, IMPase Li inh 11.2µM
COc1nc(Cl)cn(-c2ccc(C)cc2)c1=O	none (no result: IMPase inh)
CCOC(=O)CSc1nc(-c2ccccc2)nc2ccc(F)cc12	IMPase inh inconclusive, IMPase Li inh 10µM
COc1cccc(Oc2nnnn2-c2ccccc2)c1	none (no result: IMPase Li inh)
CCCCC(=NCCc1c(C)[nH]c2ccccc12)C1=C(O)CC(c2ccccc2)CC1=O (centres undefined)	NPSR antag 7.94µM (no result: IMPase inh)
Cc1ccccc1CNc1ncnc2c1ncn2[C@@H]1O[C@@H](CO)[C@H](O)[C@@H]1O	none (no result: NPSR antag, IMPase Li inh)
COC(=O)CSc1nc2ccc(C)cc2cc1C#N	none (no result: IMPase inh)
CSc1nc2ccc(Cl)cc2[nH]1	none
COC(=O)c1cn(NC(=O)C2COc3ccccc3O2)c(=O)c2ccccc12 (centres undefined)	IMPase Li inh 11.2µM
S=c1nc[nH]c2c1sc1nc(N3CCOCC3)c3c(c12)CCCC3	IMPase Li inh 11.2µM (no result: IMPase inh)
CC(=O)OC(C)C	none (no result: NPSR antag, IMPase inh)
Cc1ccc(-c2nc3ncccc3o2)cc1NC(=O)CC(C)C	none (no result: IMPase inh)
Cc1cccc(NC(=O)CSc2ncnc3c2oc2ccccc23)c1	NPSR antag inconclusive
CCCc1ccc(Oc2cn[nH]c2-c2ccc(O)c(C)c2O)cc1	NPSR antag 10µM
c1ccc(-c2nnc3sc(-c4csc5c4CCCC5)nn23)cc1	NPSR antag 10µM
CCCCc1nc2ccn(CC(=O)N(C)C)c(=O)c2n1Cc1ccc(-c2ccccc2-c2nn[nH]n2)cc1	none (no result: NPSR antag, IMPase inh)
Cc1ccc(-c2nc3ncccc3o2)cc1NC(=O)COc1ccccc1	IMPase Li inh 11.2µM
CCCc1ccc(Oc2c(-c3ccc(O)c(C)c3O)n[nH]c2C)cc1	NPSR antag inconclusive
O=C(/C=C1\NC2(CCCC2)Cc2ccccc21)C(=O)N/N=C/c1ccc(O)c(O)c1	NPSR antag 12.6µM (no result: IMPase inh)
O=C(CN1C(=O)c2ccccc2C1=O)N1CCN=C1c1ccccc1	none (no result: IMPase inh, IMPase Li inh)
C[C@@H]1CC[C@]2(C(=O)O)CC[C@]3(C)C(=CCC4[C@@]5(C)C[C@@H](O)[C@H](O)[C@@](C)(CO)C5[C@H](O)C[C@]43C)C2[C@H]1C (some centres undefined)	none (no result: NPSR antag, IMPase inh)
O=C(CCn1c(=O)[nH]c2ccsc2c1=O)Nc1ccc(F)c(F)c1	IMPase Li inh 10µM
CCCCNC(=O)C(c1ccc(OCC(=O)OC)c(C(=O)OC)c1)N(CCc1ccccn1)C(=O)CCCCCN1C(=O)NC(c2ccc(-c3ccccc3)cc2)C(C(=O)OCc2ccccc2)=C1C (centres undefined)	none (no result: NPSR antag, IMPase inh)
CCCC[C@@H]1C[C@H]1C(NC(=O)c1ccco1)c1ccccc1 (some centres undefined)	none (no result: NPSR antag, IMPase inh)
Cc1ccc(N/C(N)=N/c2nc3c(c(=O)[nH]2)CCCC3)c(C)c1	none
Cc1ccccc1NC(=O)C1CCN(c2cc(-c3ccccc3)nc3ncnn23)CC1	IMPase Li inh 8.91µM
COCCNc1nc(-c2cc(C)c(C)cc2C)cs1	none (no result: IMPase inh)
CCOC(=O)c1cnc(-n2nc(C)cc2C)nc1Nc1ccc(N(C)C)cc1	none
Cc1cc(C)n(-c2nc(NC(C)(C)C)nc(NC(C)(C)C)n2)n1	none
Cc1ccc2nc(SCC(=O)NCc3cccs3)c(C#N)cc2c1	NPSR antag 10µM, IMPase inh inconclusive, IMPase Li inh 12.6µM
Nc1nc(Cl)nc2c1ncn2[C@@H]1O[C@@H](COP(=O)(O)OP(=O)(O)OP(=O)(O)O)[C@@H](O)[C@H]1O	none (no result: NPSR antag, IMPase Li inh)
Cc1cc(C)n(-c2nc(Nc3ccccc3C(F)(F)F)nc(-n3nc(C)cc3C)n2)n1	NPSR antag 0.316µM
CCCCNc1c2c(nc3c(-c4ccccc4)c(C)nn13)CCC2	NPSR antag 10µM
CCOC(=O)C1=C(c2ccccc2)N=c2s/c(=C\c3ccc(O)cc3)c(=O)n2C1c1cccs1 (centres undefined)	NPSR antag 10µM
COC(=O)CSc1nc(-c2ccccc2)nc2ccc(F)cc12	IMPase Li inh inconclusive
CNc1nc(-c2ccccn2)nnc1-c1ccccc1	none
CC[n+]1ccccc1/C=C/c1ccc(N(C)C)cc1	none (no result: IMPase inh)
O=C(CSc1ncnc2c1oc1ccccc12)Nc1cccc(F)c1	NPSR antag inconclusive, IMPase Li inh inconclusive
O=C1c2ccccc2-c2onc3ccc(Oc4ccccc4)c1c23	NPSR antag inconclusive
CC(=NCCc1c(C)[nH]c2ccc(C)cc12)C1=C(O)CC(c2ccccc2)CC1=O (centres undefined)	none (no result: IMPase inh)
Cc1ccc(-c2nc3cccnc3o2)cc1NC(=O)COc1ccc(Cl)cc1C	NPSR antag inconclusive, IMPase inh inconclusive, IMPase Li inh 6.31µM
COCCCN1C(=O)C(=O)/C(=C(/O)c2ccc(OC(C)C)c(C)c2)C1c1ccncc1 (centres undefined)	IMPase Li inh 10µM
CCCCc1ccc(C(=O)N/C(=C\c2ccc(C)cc2)C(=O)NC2CCCCC2)cc1	none (no result: NPSR antag, IMPase Li inh)
COC(=O)N1CCC2(CCN(C(=O)NC(C)C)CC2)CC1	none (no result: NPSR antag, IMPase inh)
Cc1nc(SCC(=O)c2cccs2)c2oc3ccccc3c2n1	none
Nc1ncnc2c1[nH]c(=O)n2C1CC(O)C(CO)O1 (centres undefined)	none (no result: NPSR antag, IMPase inh)
CCOc1ccc2nc(-c3cc(NC(C)=O)ccc3O)sc2c1	IMPase Li inh 10µM (no result: IMPase inh)
COc1ccc(OCC(=O)Nc2ccc(O)c(-c3nc4ccccc4s3)c2)cc1	none (no result: NPSR antag, IMPase Li inh)
CC[C@@]1([C@@H]2O[C@@H]([C@H]3O[C@@](O)(CO)[C@H](C)C[C@@H]3C)C[C@@H]2C)CC[C@H]([C@]2(C)CC[C@]3(C[C@H](O)[C@@H](C)[C@@H]([C@@H](C)[C@@H](OC)C(C)C(=O)O)O3)O2)O1 (some centres undefined)	none (no result: NPSR antag, IMPase inh)
O=C1C2=C(Nc3cc([N+](=O)[O-])ccc3N2)O[C@@H]1c1ccc([C@H]2OC3=C(Nc4ccc([N+](=O)[O-])cc4N3)C2=O)cc1	none (no result: NPSR antag, IMPase inh)
CC(C)c1nc2sc3c(=S)nc[nH]c3c2c2c1CCC2	none (no result: IMPase inh, IMPase Li inh)
